Data from PubChem BioAssay (EPA / NIEHS).
Activity calls are given as the source filed them. Rule for the calls: active = hit-call score of the fitted dose curve at least 0.9, where 1 is the maximum; inactive = score below 0.9.

Tests used:
Conditions in all cases: mRNA level, 48 h; actives raise or lower the signal
[1] = read-out: Insulin Like Growth Factor 1 (IGF1), IGF1 (gene 3479); experiment: LTEA_HepaRG_IGF1: Life Technologies and Expression Analysis (LTEA) Assay for Insulin Like Growth Factor 1 (IGF1) using HepaRG (AID 2283506)
Summary of the method: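 Differentiated human HepaRG cells were dosed for 48 h in serum-free induction medium with 0.5% DMSO, eight half-log concentrations up to 100 uM, in duplicate. IGF1 mRNA was quantified by qRT-PCR normalized to ACTB, GAPDH, POLR2A; bidirectional fitting versus DMSO.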

[2] = read-out: Intercellular Adhesion Molecule 1 (ICAM1), ICAM1 (gene 3383); experiment: LTEA_HepaRG_ICAM1: Life Technologies and Expression Analysis (LTEA) Assay for Intercellular Adhesion Molecule 1 (ICAM1) using HepaRG (AID 2283507)
Summary of the method: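 Using the human liver line HepaRG, compounds are tested in duplicate over 48 h at concentrations up to 100 uM. Expression is determined by TaqMan qRT-PCR, normalized to endogenous controls, and analysed relative to 0.5% DMSO vehicle.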

[3] = read-out: Insulin-like growth factor-binding protein 1 (IGFBP1), IGFBP1 (gene 3484); experiment: LTEA_HepaRG_IGFBP1: Life Technologies and Expression Analysis (LTEA) Assay for Insulin-like growth factor-binding protein 1 (IGFBP1) using HepaRG (AID 2283508)
Summary of the method: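 HepaRG, 48 h, 8 conc. (max 100 uM, half-log), duplicates, 0.5% DMSO. Readout: TaqMan qRT-PCR, ACTB/GAPDH/POLR2A normalisation. Fit: bidirectional vs DMSO.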

[4] = read-out: Interleukin 6 (IL6), IL6 (gene 3569); experiment: LTEA_HepaRG_IL6: Life Technologies and Expression Analysis (LTEA) Assay for Interleukin 6 (IL6) using HepaRG (AID 2283509)
Summary of the method: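 Differentiated human HepaRG cells, plated 48 h then switched to serum-free induction medium, were exposed in duplicate for 48 h to eight half-log concentrations up to 100 uM in 0.5% DMSO. IL6 mRNA measured by qRT-PCR, normalized to ACTB/GAPDH/POLR2A.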

[5] = read-out: Interleukin 6 Receptor (IL6R), IL6R (gene 3570); experiment: LTEA_HepaRG_IL6R: Life Technologies and Expression Analysis (LTEA) Assay for Interleukin 6 Receptor (IL6R) using HepaRG (AID 2283510)
Summary of the method: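 Differentiated human HepaRG cells, plated 48 h then switched to serum-free induction medium, were dosed in duplicate for 48 h at eight half-log concentrations up to 100 uM in 0.5% DMSO. IL6R mRNA quantified by qRT-PCR, normalized to ACTB/GAPDH/POLR2A; bidirectional fit versus DMSO.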

[6] = read-out: Potassium channel subfamily K member 1 (KCNK1), KCNK1 (gene 3775); experiment: LTEA_HepaRG_KCNK1: Life Technologies and Expression Analysis (LTEA) Assay for Potassium channel subfamily K member 1 (KCNK1) using HepaRG (AID 2283511)
Summary of the method: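 Differentiated human HepaRG cells in serum-free induction medium were exposed in duplicate for 48 h to 8 half-log concentrations up to 100 uM in 0.5% DMSO. KCNK1 mRNA was measured by TaqMan qRT-PCR, normalized to ACTB, GAPDH and POLR2A, and fitted bidirectionally versus DMSO.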

[7] = read-out: Keratin 19 (KRT19), KRT19 (gene 3880); experiment: LTEA_HepaRG_KRT19: Life Technologies and Expression Analysis (LTEA) Assay for Keratin 19 (KRT19) using HepaRG (AID 2283512)
Summary of the method: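 Readout is qRT-PCR of KRT19 mRNA, normalized to ACTB, GAPDH and POLR2A, from HepaRG cells treated 48 h with eight-point half-log dilutions topping at 100 uM. Activity in either direction is scored relative to 0.5% DMSO vehicle.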

[8] = read-out: JUN Transcription Factor, JUN (gene 3725); experiment: LTEA_HepaRG_JUN: Life Technologies and Expression Analysis (LTEA) Assay for JUN Transcription Factor using HepaRG (AID 2283513)
Summary of the method: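 Differentiated HepaRG cells were exposed to chemicals for 48 h in serum-free induction medium, 8 concentrations from 100 uM in half-log steps, 0.5% DMSO vehicle, in duplicate. JUN mRNA was quantified by TaqMan qRT-PCR, normalized to ACTB, GAPDH, POLR2A.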

[9] = read-out: Lipase C (LIPC), LIPC (gene 3990); experiment: LTEA_HepaRG_LIPC: Life Technologies and Expression Analysis (LTEA) Assay for Lipase C (LIPC) using HepaRG (AID 2283514)
Summary of the method: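 Differentiated human HepaRG cells in serum-free induction medium were exposed in duplicate for 48 h to eight concentrations (top 100 uM, half-log steps, 0.5% DMSO). LIPC mRNA was quantified by TaqMan qRT-PCR, normalized to ACTB, GAPDH and POLR2A, with bidirectional fitting versus DMSO.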

[10] = read-out: Lipoprotein lipase (LPL), LPL (gene 4023); experiment: LTEA_HepaRG_LPL: Life Technologies and Expression Analysis (LTEA) Assay for Lipoprotein lipase (LPL) using HepaRG (AID 2283515)
Summary of the method: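 Differentiated human HepaRG cells in serum-free induction medium were exposed in duplicate for 48 h to eight half-log concentrations (top 100 uM) in 0.5% DMSO. LPL mRNA was quantified by TaqMan qRT-PCR, normalized to ACTB, GAPDH and POLR2A.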

[11] = read-out: MicroRNA 122 (MIR122), gene 406906; experiment: LTEA_HepaRG_MIR122: Life Technologies and Expression Analysis (LTEA) Assay for MicroRNA 122 (MIR122) using HepaRG (AID 2283516); note: the transcript read is the microRNA miR-122
Summary of the method: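 Differentiated human HepaRG cells were exposed 48 h in serum-free induction medium to eight half-log concentrations (top 100 uM, 0.5% DMSO). Transcript level was measured by TaqMan qRT-PCR, normalized to ACTB, GAPDH and POLR2A, and fitted bidirectionally versus DMSO.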

[12] = read-out: matrix metalloproteinase-10 (MMP10), MMP10 (gene 4319); experiment: LTEA_HepaRG_MMP10: Life Technologies and Expression Analysis (LTEA) Assay for matrix metalloproteinase-10 (MMP10) using HepaRG (AID 2283517)
Summary of the method: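 HepaRG, collagen I, ~100,000 cells/well; serum-free induction medium; 48 h exposure, duplicate, 8-pt half-log to 100 uM, 0.5% DMSO. Readout: TaqMan qRT-PCR, normalized to ACTB/GAPDH/POLR2A; bidirectional fit vs DMSO.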

MYC, MYC (gene 4609) = experiment: LTEA_HepaRG_MYC: Life Technologies and Expression Analysis (LTEA) Assay for MYC using HepaRG (AID 2283518)
Summary of the method: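 Expression changes were scored by TaqMan qRT-PCR with ACTB, GAPDH and POLR2A normalization. Cultures in serum-free induction medium received duplicate 8-point concentration series, highest 100 uM, for 48 h; DMSO (0.5%) served as baseline.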

[13] = read-out: matrix metalloproteinase-3 (MMP3), MMP3 (gene 4314); experiment: LTEA_HepaRG_MMP3: Life Technologies and Expression Analysis (LTEA) Assay for matrix metalloproteinase-3 (MMP3) using HepaRG (AID 2283519)
Summary of the method: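 Differentiated human HepaRG cells, plated 48 h on collagen I, were exposed in duplicate for 48 h in serum-free induction medium to eight half-log concentrations up to 100 uM in 0.5% DMSO. MMP3 mRNA was quantified by TaqMan qRT-PCR, normalised to ACTB, GAPDH and POLR2A.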

[14] = read-out: Paternally Expressed 10 (PEG10), PEG10 (gene 23089); experiment: LTEA_HepaRG_PEG10: Life Technologies and Expression Analysis (LTEA) Assay for Paternally Expressed 10 (PEG10) using HepaRG (AID 2283520)
Summary of the method: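 Differentiated HepaRG cells, plated 48 h then switched to serum-free induction medium, were exposed in duplicate for 48 h to eight half-log concentrations topping at 100 uM in 0.5% DMSO. PEG10 mRNA was quantified by TaqMan qRT-PCR, normalised to ACTB, GAPDH and POLR2A.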

[15] = read-out: Nuclear factor NF-kappa-B p105 subunit (Homo sapiens) (UniProt P19838); experiment: LTEA_HepaRG_NFKB1: Life Technologies and Expression Analysis (LTEA) Assay for Nuclear Factor Kappa B Subunit 1 (NFKB1) using HepaRG (AID 2283521);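 note: TaqMan qRT-PCR transcript normalised to ACTB GAPDH and POLR2A housekeeping genes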
Summary of the method: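 HepaRG, 48 h exposure; 8-pt half-log series from 100 uM in 0.5% DMSO; duplicates. Readout: NFKB1 mRNA by qRT-PCR (Fluidigm arrays), housekeeping-normalized. Gain/loss fit vs DMSO baseline.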

[16] = read-out: Protein phosphatase 2A (PPP2R4), PTPA (gene 5524); experiment: LTEA_HepaRG_PPP2R4: Life Technologies and Expression Analysis (LTEA) Assay for Protein phosphatase 2A (PPP2R4) using HepaRG (AID 2283522)
Summary of the method: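 Differentiated HepaRG cells in serum-free induction medium were exposed in duplicate for 48 h to eight concentrations, top 100 uM with half-log dilutions, in 0.5% DMSO. PPP2R4 mRNA was quantified by TaqMan qRT-PCR, normalized to ACTB, GAPDH and POLR2A.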

[17] = read-out: Phosphatase and tensin (PTEN), PTEN (gene 5728); experiment: LTEA_HepaRG_PTEN: Life Technologies and Expression Analysis (LTEA) Assay for Phosphatase and tensin (PTEN) using HepaRG (AID 2283523)
Summary of the method: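 Differentiated human HepaRG cells, plated 48 h then switched to serum-free induction medium, were exposed in duplicate for 48 h to eight half-log concentrations up to 100 uM in 0.5% DMSO. PTEN mRNA measured by TaqMan qRT-PCR, normalized to ACTB/GAPDH/POLR2A, bidirectional fit versus DMSO.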

[18] = read-out: solute carrier (SLC22A1), SLC22A1 (gene 6580); experiment: LTEA_HepaRG_SLC22A1: Life Technologies and Expression Analysis (LTEA) Assay for solute carrier (SLC22A1) using HepaRG (AID 2283524)
Summary of the method: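 Human HepaRG cells were plated 48 h, switched to serum-free induction medium, then exposed in duplicate for 48 h to 8-point half-log series from 100 uM in 0.5% DMSO. SLC22A1 mRNA measured by qRT-PCR, normalized to ACTB/GAPDH/POLR2A, fitted bidirectionally versus DMSO.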

[19] = read-out: Pyruvate Dehydrogenase Kinase 4 (PDK4), PDK4 (gene 5166); experiment: LTEA_HepaRG_PDK4: Life Technologies and Expression Analysis (LTEA) Assay for Pyruvate Dehydrogenase Kinase 4 (PDK4) using HepaRG (AID 2283525)
Summary of the method: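 Differentiated human HepaRG cells, pre-cultured 48 h, were exposed in duplicate for 48 h in serum-free induction medium to eight half-log concentrations up to 100 uM in 0.5% DMSO. PDK4 mRNA was quantified by qRT-PCR, normalized to ACTB, GAPDH and POLR2A, bidirectional fitting versus DMSO.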

Measured: outcome

Sequence of Nuclear factor NF-kappa-B p105 subunit (Homo sapiens) (P19838 whole entry, looked up): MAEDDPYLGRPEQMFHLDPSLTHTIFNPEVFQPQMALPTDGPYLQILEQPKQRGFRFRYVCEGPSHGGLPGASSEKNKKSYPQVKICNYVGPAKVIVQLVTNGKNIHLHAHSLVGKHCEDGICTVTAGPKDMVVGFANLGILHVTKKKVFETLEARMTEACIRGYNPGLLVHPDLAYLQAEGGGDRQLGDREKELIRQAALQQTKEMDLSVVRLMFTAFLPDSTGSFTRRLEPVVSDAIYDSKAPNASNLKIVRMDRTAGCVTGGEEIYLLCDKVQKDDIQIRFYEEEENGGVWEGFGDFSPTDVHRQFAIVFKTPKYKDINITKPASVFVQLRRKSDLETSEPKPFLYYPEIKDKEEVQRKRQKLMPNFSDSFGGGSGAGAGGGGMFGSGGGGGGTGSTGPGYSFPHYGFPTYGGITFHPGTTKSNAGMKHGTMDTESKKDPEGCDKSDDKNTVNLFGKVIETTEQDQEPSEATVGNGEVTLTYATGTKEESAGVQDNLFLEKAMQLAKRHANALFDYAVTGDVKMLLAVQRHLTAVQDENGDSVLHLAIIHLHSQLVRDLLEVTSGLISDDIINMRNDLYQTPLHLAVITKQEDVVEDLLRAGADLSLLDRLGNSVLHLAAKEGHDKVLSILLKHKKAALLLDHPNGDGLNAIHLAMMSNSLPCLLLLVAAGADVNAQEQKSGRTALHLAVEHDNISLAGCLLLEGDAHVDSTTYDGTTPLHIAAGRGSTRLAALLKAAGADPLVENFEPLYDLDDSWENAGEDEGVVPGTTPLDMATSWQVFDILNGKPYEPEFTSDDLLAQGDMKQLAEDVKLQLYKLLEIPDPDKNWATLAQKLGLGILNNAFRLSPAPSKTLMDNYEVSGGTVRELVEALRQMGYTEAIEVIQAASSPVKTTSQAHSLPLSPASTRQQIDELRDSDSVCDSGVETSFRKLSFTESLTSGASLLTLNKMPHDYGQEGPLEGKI

CCCCCCCCCCCC(=O)OC
inactive: [1] | [2] | [3] | [4] | [5] | [6] | [7] | [8] | [9] | [10] | [11] | [12] | MYC, MYC (gene 4609) | [13] | [14] | [15] | [16] | [17] | [18] | [19]

CC1(C)NC(=O)NC1=O
inactive: [1] | [2] | [3] | [4] | [5] | [6] | [7] | [8] | [9] | [10] | [11] | [12] | MYC, MYC (gene 4609) | [13] | [14] | [15] | [16] | [17] | [18] | [19]

CCCCc1ccc2c(n1)[C@@H](c1ccc(OC)cc1C[C@H](C)C(=O)O)[C@H](C(=O)O)[C@H]2c1ccc2c(c1)OCO2
inactive: [1] | [2] | [3] | [4] | [5] | [6] | [7] | [8] | [9] | [10] | [11] | [12] | MYC, MYC (gene 4609) | [13] | [14] | [16] | [17] | [18] | [19]
